{"source": "PubChem BioAssay (NCATS)", "note": "Records with an inconclusive call do not appear. A call without a number means that no potency is given here. Activity calls are given as the source filed them. Calls follow the shape of the dose curve; as a rule, active = well fitted inhibition curve with a large enough effect; inconclusive = small, poorly fitted or top-dose-only effect; inactive = no such curve, though single readings can be large or run the other way.", "data": [{"tested_on": "not listed separately", "assay": "Primary qHTS for small molecule stabilizers of the endoplasmic reticulum resident proteome: Secreted ER Calcium Modulated Protein (SERCaMP) assay (AID 1508630)", "details": "SH-SY5Y GLuc-SERCaMP (Gaussia luciferase released on ER calcium loss) secretion, thapsigargin, luminescence; series mostly up to 38.4 µM", "outline": "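The SH-SY5Y reporter protocol was run at 3 concentrations up to 38.3 uM (primary) or 11 concentrations (follow-up): 16 h compound, 100 nM thapsigargin for 4 h, then extracellular luciferase luminescence.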", "values": [{"smiles": "Cc1cc2c(cc1Cl)N(C(=O)Nc1ccnc3ccccc13)CC2", "Potency": "inactive"}, {"smiles": "COc1ccccc1N1CCN(CCCCNC(=O)c2ccc3ccccc3c2)CC1", "Potency": "inactive"}, {"smiles": "NCCCNCCCCNCCCN", "Potency": "inactive"}, {"smiles": "CN1CCC2(CCN3CCc4c(oc5ccccc45)C3C2)N(C)C1=O", "note": "(stereo unspecified)", "Potency": "inactive"}, {"smiles": "CC(C)NCC(O)COc1ccc(CC(N)=O)cc1", "note": "(stereo unspecified)", "Potency": "inactive"}, {"smiles": "C=CCn1c(=O)c2c(nc(-c3ccc(S(=O)(=O)O)cc3)n2C)n(C)c1=O", "Potency": "inactive"}, {"smiles": "COc1ccc(-c2ccc(N)[n+](CCCC(=O)O)n2)cc1", "Potency": "inactive"}, {"smiles": "O=c1[nH]c(=O)c2nc3ccccc3nc2[nH]1", "Potency": "inactive"}, {"smiles": "COc1ccc2c(c1)c(CC(=O)O)c(C)n2Cc1ccc(Cl)cc1", "Potency": "inactive"}, {"smiles": "O=[N+]([O-])c1cccc2cn[nH]c12", "Potency": "inactive"}, {"smiles": "NCCNS(=O)(=O)c1cccc2c(Cl)cccc12", "Potency": "inactive"}, {"smiles": "CC1CCN=C(N)S1", "note": "(stereo unspecified)", "Potency": "inactive"}, {"smiles": "CC(=O)N[C@@H](Cc1c[nH]c2ccccc12)C(=O)OCc1cc(C(F)(F)F)cc(C(F)(F)F)c1", "Potency": "inactive"}, {"smiles": "COC1(C2=NCCN2)COc2ccccc2O1", "note": "(stereo unspecified)", "Potency": "inactive"}, {"smiles": "CC(=O)[C@H]1CCC2C3CC=C4C[C@@H](OS(=O)(=O)O)CC[C@]4(C)C3CC[C@@]21C", "note": "(stereo partly specified)", "Potency": "inactive"}, {"smiles": "NCCC1CCCC(CCN)N1", "note": "(stereo unspecified)", "Potency": "inactive"}, {"smiles": "CCN1C(=O)C=CC1=O", "Potency": "inactive"}, {"smiles": "CC#CCOC(=O)c1c(C)nc2sc3c(c2c1N)CCC(O)C3", "note": "(stereo unspecified)", "Potency": "inactive"}, {"smiles": "Cc1cc(Cn2cnc3c2C[C@@H](C(=O)O)N(C(=O)C(c2ccccc2)c2ccccc2)C3)ccc1N", "Potency": "inactive"}, {"smiles": "NC(=O)c1cc[n+](CC2=C(C(=O)O)N3C(=O)[C@@H](NC(=O)[C@@H](c4ccccc4)S(=O)(=O)[O-])[C@H]3SC2)cc1", "Potency": "inactive"}, {"smiles": "O=[N+]([O-])c1cccc2c(Br)[nH]nc12", "Potency": "inactive"}, {"smiles": "NC1(C(=O)O)CCc2cc(C(=O)O)ccc21", "note": "(stereo unspecified)", "Potency": "inactive"}, {"smiles": "CC(N)=O", "Potency": "inactive"}, {"smiles": "CN1CC(O)C(O)C(O)C1CO", "note": "(stereo unspecified)", "Potency": "inactive"}, {"smiles": "CC(O)C(O)[C@H]1CNc2nc(N)[nH]c(=O)c2N1", "note": "(stereo partly specified)", "Potency": "inactive"}, {"smiles": "N[C@@H](CCC(=O)N[C@H](CSN=O)C(=O)NCC(=O)O)C(=O)O", "Potency": "inactive"}, {"smiles": "Cn1c(=O)c2[nH]c(-c3ccc(S(=O)(=O)O)cc3)nc2n(C)c1=O", "Potency": "inactive"}, {"smiles": "C[C@@H](NCCc1ccc(O)cc1)[C@@H](O)c1ccc(O)cc1", "Potency": "inactive"}, {"smiles": "C=C1C(=O)O[C@@H]2[C@H]3O[C@]3(C)CCC=C(C)CC[C@@H]12", "Potency": "inactive"}, {"smiles": "[Li+]", "Potency": "inactive"}, {"smiles": "N[C@H](C(=O)O)[C@H](O)C(=O)O", "Potency": "inactive"}, {"smiles": "C[C@@]1(C2CCCC2)Cc2cc(OCC(=O)O)c(Cl)c(Cl)c2C1=O", "Potency": "inactive"}, {"smiles": "O=C(O)c1ccccc1Nc1cccc(OCc2ccc3ccccc3n2)c1", "Potency": "inactive"}]}, {"molecular_target": "Papain (Carica papaya) (UniProt P00784)", "sequence (P00784 whole entry, looked up)": "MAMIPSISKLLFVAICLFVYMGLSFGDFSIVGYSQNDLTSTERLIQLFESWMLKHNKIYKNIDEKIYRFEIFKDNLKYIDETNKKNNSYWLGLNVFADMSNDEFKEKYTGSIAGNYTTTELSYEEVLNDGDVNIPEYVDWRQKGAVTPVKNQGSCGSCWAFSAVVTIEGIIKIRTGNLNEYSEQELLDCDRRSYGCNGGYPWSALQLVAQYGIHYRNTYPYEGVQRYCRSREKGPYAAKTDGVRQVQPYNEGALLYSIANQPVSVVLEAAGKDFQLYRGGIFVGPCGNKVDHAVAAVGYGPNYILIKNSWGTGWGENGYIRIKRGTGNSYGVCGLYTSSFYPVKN", "assay": "Primary qHTS assay for inhibitors of the protease papain (AID 1645873);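 also: papain turnover of Z-FR-AMC read as the AMC fluorescence gain over 10 min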; also: potency is read from the fitted curve at half-maximal effect", "details": "papain Z-FR-AMC cleavage, AMC fluorescence; series mostly up to 49.8 µM", "values": [{"smiles": "Cc1cc2c(cc1Cl)N(C(=O)Nc1ccnc3ccccc13)CC2", "Potency": "inactive"}, {"smiles": "COc1ccccc1N1CCN(CCCCNC(=O)c2ccc3ccccc3c2)CC1", "Potency": "inactive"}, {"smiles": "NCCCNCCCCNCCCN", "Potency": "inactive"}, {"smiles": "CN1CCC2(CCN3CCc4c(oc5ccccc45)C3C2)N(C)C1=O", "note": "(stereo unspecified)", "Potency": "inactive"}, {"smiles": "CC(C)NCC(O)COc1ccc(CC(N)=O)cc1", "note": "(stereo unspecified)", "Potency": "inactive"}, {"smiles": "C=CCn1c(=O)c2c(nc(-c3ccc(S(=O)(=O)O)cc3)n2C)n(C)c1=O", "Potency": "25.1 µM (active)"}, {"smiles": "NC(Cc1cccc(-c2ccccc2CP(=O)(O)O)c1)C(=O)O", "note": "(stereo unspecified)", "Potency": "inactive"}, {"smiles": "COc1ccc(-c2ccc(N)[n+](CCCC(=O)O)n2)cc1", "Potency": "inactive"}, {"smiles": "O=c1[nH]c(=O)c2nc3ccccc3nc2[nH]1", "Potency": "inactive"}, {"smiles": "COc1ccc2c(c1)c(CC(=O)O)c(C)n2Cc1ccc(Cl)cc1", "Potency": "inactive"}, {"smiles": "O=C(O)/C=C/c1cnc[nH]1", "Potency": "inactive"}, {"smiles": "O=[N+]([O-])c1cccc2cn[nH]c12", "Potency": "inactive"}, {"smiles": "NCCNS(=O)(=O)c1cccc2c(Cl)cccc12", "Potency": "inactive"}, {"smiles": "CC1CCN=C(N)S1", "note": "(stereo unspecified)", "Potency": "inactive"}, {"smiles": "CC(=O)N[C@@H](Cc1c[nH]c2ccccc12)C(=O)OCc1cc(C(F)(F)F)cc(C(F)(F)F)c1", "Potency": "inactive"}, {"smiles": "COC1(C2=NCCN2)COc2ccccc2O1", "note": "(stereo unspecified)", "Potency": "inactive"}, {"smiles": "CC(=O)[C@H]1CCC2C3CC=C4C[C@@H](OS(=O)(=O)O)CC[C@]4(C)C3CC[C@@]21C", "note": "(stereo partly specified)", "Potency": "28.2 µM (active)"}, {"smiles": "NCCC1CCCC(CCN)N1", "note": "(stereo unspecified)", "Potency": "inactive"}, {"smiles": "CCN1C(=O)C=CC1=O", "Potency": "inactive"}, {"smiles": "CC#CCOC(=O)c1c(C)nc2sc3c(c2c1N)CCC(O)C3", "note": "(stereo unspecified)", "Potency": "inactive"}, {"smiles": "Cc1cc(Cn2cnc3c2C[C@@H](C(=O)O)N(C(=O)C(c2ccccc2)c2ccccc2)C3)ccc1N", "Potency": "inactive"}, {"smiles": "NC(=O)c1cc[n+](CC2=C(C(=O)O)N3C(=O)[C@@H](NC(=O)[C@@H](c4ccccc4)S(=O)(=O)[O-])[C@H]3SC2)cc1", "Potency": "inactive"}, {"smiles": "O=[N+]([O-])c1cccc2c(Br)[nH]nc12", "Potency": "inactive"}, {"smiles": "CCOC(=O)C12CC1/C(=N/O)c1ccccc1O2", "note": "(stereo unspecified)", "Potency": "inactive"}, {"smiles": "NC1(C(=O)O)CCc2cc(C(=O)O)ccc21", "note": "(stereo unspecified)", "Potency": "inactive"}, {"smiles": "CC(N)=O", "Potency": "inactive"}, {"smiles": "CN1CC(O)C(O)C(O)C1CO", "note": "(stereo unspecified)", "Potency": "inactive"}, {"smiles": "CC(O)C(O)[C@H]1CNc2nc(N)[nH]c(=O)c2N1", "note": "(stereo partly specified)", "Potency": "25.1 µM (active)"}, {"smiles": "N[C@@H](CCC(=O)N[C@H](CSN=O)C(=O)NCC(=O)O)C(=O)O", "Potency": "inactive"}, {"smiles": "Cn1c(=O)c2[nH]c(-c3ccc(S(=O)(=O)O)cc3)nc2n(C)c1=O", "Potency": "25.1 µM (active)"}, {"smiles": "C[C@@H](NCCc1ccc(O)cc1)[C@@H](O)c1ccc(O)cc1", "Potency": "inactive"}, {"smiles": "C=C1C(=O)O[C@@H]2[C@H]3O[C@]3(C)CCC=C(C)CC[C@@H]12", "Potency": "inactive"}, {"smiles": "[Li+]", "Potency": "inactive"}, {"smiles": "CCc1ccc2c(-c3cccc(Cl)c3)nc(=O)n(CC)c2n1", "Potency": "inactive"}, {"smiles": "N[C@H](C(=O)O)[C@H](O)C(=O)O", "Potency": "inactive"}, {"smiles": "N#C/C(=C\\c1ccc(O)c(O)c1)C(=O)NCCc1ccccc1", "Potency": "inactive"}, {"smiles": "C[C@@]1(C2CCCC2)Cc2cc(OCC(=O)O)c(Cl)c(Cl)c2C1=O", "Potency": "inactive"}, {"smiles": "O=C(O)c1ccccc1Nc1cccc(OCc2ccc3ccccc3n2)c1", "Potency": "inactive"}]}]}
